# Screening results deposited in PubChem by National Center for Advancing Translational Sciences (NCATS).
# Sampled rows, rich in hits. Any-hit rate of the full collection: about 5.9%.
# TrxR1 inh: inhibitors of rat thioredoxin reductase 1; Potency, µM (top dose mostly 114 µM), without a hit: at the highest dose activity change, negative = inhibition, most hits filed as inhibitors; O89049; AID 588453; recombinant rTrxR1, NADPH fluorescence consumption, selenite substrate; hit rate 1% among 390,000; further: potency means the concentration at half of the fitted maximal effect; nearly all actives have a fitted effect of over 65% in size
#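 Rat TrxR1 (90 nM in the dispensed reagent) was pre-reduced with 400 uM NADPH for 5 min at room temperature, then incubated with compound for 15 min. After 400 uM selenite was added, NADPH fluorescence (Ex 340/Em 450 nm) was followed for 8 min.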
# TrxR1 substrate: substrates of rat thioredoxin reductase 1; O89049; purified TrxR1 substrate turnover, NADPH consumption readout; Potency, µM (series often up to 114 µM), without a hit: at the top dose activity change, negative = substrate turnover; AID 588456; hit rate 0.01% among 390,000; further: potency means the concentration at half of the fitted maximal effect; nearly all actives have a fitted effect of over 50% in size
#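 Rat TrxR1, dispensed at 90 nM, was prereduced with 400 uM NADPH (final) for 5 min at ~22 deg C, then incubated with compound 15 min before 400 uM selenite. A first-read NADPH fluorescence drop versus no-compound background flagged substrates.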
# RORgamma inh: inhibitors of mouse ROR gamma transcriptional activity; P51450; Drosophila S2 Gal4-RORgamma UAS-luciferase reporter, 20 h; Potency, µM (top dose mostly 53.6 µM), for inactives: at the highest dose activity change, negative = inhibition, most hits filed as inhibitors; hit rate 5.4% among 310,000; further: potency means the concentration at half of the fitted maximal effect; nearly all actives have a fitted effect of over 60% in size
# Target sequence (P51450 whole entry, looked up, the tested form may be a part): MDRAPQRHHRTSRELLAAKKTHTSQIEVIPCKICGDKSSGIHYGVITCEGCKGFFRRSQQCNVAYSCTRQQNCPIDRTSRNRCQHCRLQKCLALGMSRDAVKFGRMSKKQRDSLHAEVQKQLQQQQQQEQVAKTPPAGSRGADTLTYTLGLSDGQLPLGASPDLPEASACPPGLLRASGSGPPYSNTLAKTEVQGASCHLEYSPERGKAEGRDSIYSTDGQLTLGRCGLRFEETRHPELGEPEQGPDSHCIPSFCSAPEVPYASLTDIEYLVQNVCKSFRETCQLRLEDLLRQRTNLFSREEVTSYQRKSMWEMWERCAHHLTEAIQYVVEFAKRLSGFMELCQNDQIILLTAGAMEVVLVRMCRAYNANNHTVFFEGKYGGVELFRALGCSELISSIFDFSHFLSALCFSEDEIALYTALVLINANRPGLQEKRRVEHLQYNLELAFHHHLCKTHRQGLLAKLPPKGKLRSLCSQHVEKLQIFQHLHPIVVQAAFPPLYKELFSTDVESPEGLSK
#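 Using a luciferase readout, inhibitors were identified by reduced reporter activity in Drosophila cells coexpressing a copper-inducible Gal4–ROR gamma fusion and UAS-driven Photinus luciferase, incubated 20 hr after 700 uM copper sulfate.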
# GALK inhibitor: blocks human galactokinase activity | P51570 | Purified GALK, Kinase-Glo residual ATP luminescence | Potency, µM (top dose mostly 57.5 µM), inactives show at the highest dose activity change, negative = inhibition, most hits filed as inhibitors | hit rate 0.007% among 270,000 | AID 1868; further: potency means the concentration at half of the fitted maximal effect
#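 Kinase-Glo Plus luminescence measured ATP left after a 1 h room-temperature reaction. The reaction used 5 nM GALK, 100 uM galactose and 35 uM ATP at pH 8.0 (20 mM HEPES, 5 mM MgCl2, 60 mM NaCl, 1 mM DTT, 0.01% BSA).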
# Gal4-VP16 FLuc: inhibits Gal4-VP16 luciferase reporter, ROR gamma counter-screen; hit rate 3.5% among 310,000; Drosophila S2 Gal4-VP16 UAS-luciferase, luminescence, 20 h; Potency, µM (series often up to 53.6 µM), without a hit: at the top dose activity, negative = inhibition, most hits filed as inhibitors; AID 2546;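 further: Gal4-VP16 expression switched on by copper sulfate through the metallothionein promoter; potency means the concentration at half of the fitted maximal effect; nearly all actives have a fitted effect of over 50% in size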
# FBPA coupling cs: counter-screen for Giardia aldolase inhibitors: coupling enzyme system | coupling enzyme system counterscreen, AmpLite Red fluorescence | activity change, negative = inhibition, % at 58.2 µM, hits read low | hit rate 0.67% among 290,000 | AID 2472; in the data active means activity change below about -30%
#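 Counterscreen lacking aldolase: glyceraldehyde-3-phosphate coupling-enzyme reagent preincubated 10 min at RT with compound (at 57.5 uM final), then substrate/coupling system with AmpLite Red added; fluorescence read at 525/598 nm after 20 min RT.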
# * hit, by the source's call; ? = inconclusive; . = no result given; [ ] = remark or other dose. Unless noted, the call rests on the fitted dose curve; in most records, active means well fitted curve in the direction sought with a large enough effect; inconclusive means small, poorly fitted or top-dose-only effect, or another doubt; inactive means no such curve, though single readings can be large; an effect the other way counts as inactive or inconclusive. On the % scale 0 is the no-effect control and ±100 the full control effect.
SMILES,TrxR1 inh,TrxR1 substrate,RORgamma inh,GALK inhibitor,Gal4-VP16 FLuc,FBPA coupling cs
O=C(Nc1ccccc1F)c1ccc([N+](=O)[O-])s1,?,-4%[57.1 µM],13µM*,1%,-29%,3
CC1CCC/C=C/C(=O)c2c(O)cc(O)cc2CC(=O)O1 (stereo not given),11µM*,-3%,?,-11%,22µM*,-8
NC(=O)CC(NC(=O)Cc1ccc(Cl)cc1)c1ccc(NC2CCN(Cc3ccccc3)CC2)c([N+](=O)[O-])c1 (stereo not given),28%[57.1 µM],-2%[57.1 µM],20%,.,-17%,0
CC(C)CC(=O)NC(NC(=O)CC(C)C)c1cccc([N+](=O)[O-])c1,12%[57.1 µM],8%[57.1 µM],6%,6%,-18%,0
O=C(c1ccco1)N1CCN(C(=O)c2sccc2-c2ccccc2)CC1,16µM*,5%[57.1 µM],?,-5%,-3%,0
CC(C)(C)C(=O)N1CCc2cc(-c3csc(N)n3)ccc21,17%[57.1 µM],-24%[57.1 µM],13µM*,0%,10µM*,.
CC(=O)Nc1ccc(NC(=S)NC(=O)/C=C/c2ccc(Cl)cc2)cc1,14%[11.4 µM],9%[11.4 µM],-13%,-2%,-10%[10 µM],0
Nc1ccc(C(=O)N/N=C\c2ccc(OC(=O)c3ccccc3Cl)cc2)cc1,23%,-2%,11%,-6%,-13%,1
COc1ccc(OC)c(S(=O)(=O)Nc2cc(OC)c(Cl)cc2OC)c1,20%,0%,42%,-2%,3%,-3
O=C(N/N=C/c1cccnc1)c1ccccc1OCc1ccc(Cl)cc1,.,.,42%,-1%,6%,-10
c1ccc(CN2CCN(c3ncnc4c3[nH]c3ccccc34)CC2)cc1,1%,11%,?,1%,16µM*,-1
O=C(c1ccc2c(c1)OCO2)[C@@H]1[C@@H]2C(=O)N(C3CCCCC3)C(=O)[C@@H]2C2c3ccccc3C=CN21 (stereo not given in full),6%,-2%,-17%,2%,-18%,-36*
Cc1ccc(C)c(N(C(=O)c2csnn2)C(C(=O)NC2CCCC2)c2cccnc2)c1 (stereo not given),9%[57.1 µM],0%[57.1 µM],-3%,9%,-9%,0
CCc1nnc(NC(=O)c2ncc(Cl)c(Cl)c2Cl)s1,2%,-1%,3.2µM*,3%,4µM*,.
Cc1ccc(CNC(=S)Nc2ccc(C)c([N+](=O)[O-])c2)cc1,-3%,-3%,6.3µM*,0%,3.5µM*,-1
CCN(CC)C(=O)COn1c(SCC(=O)N(CC)CC)nc2ccccc2c1=O,1%[57.1 µM],3%[57.1 µM],-6%,-4%,0%,0
CC(C)(CO)NS(=O)(=O)c1ccc2c(c1)Cc1cc(S(=O)(=O)NC(C)(C)CO)ccc1-2,-5%[57.1 µM],1%[57.1 µM],37%,-6%,2%,5
O=[N+]([O-])c1cc2c(cc1/C=N/n1c(-c3ccccc3)n[nH]c1=S)OCO2,-9%[57.1 µM],-1%[57.1 µM],5.6µM*,0%,?,1
CCN1C(=S)N[C@@H](c2cccc(F)c2)C(C(=O)OC)=C1C,8%,-2%,5µM*,.,11µM*,1
Cc1cccc2c1N(CCCOc1ccccc1)C(=O)C2=O,9%,-1%,-44%,-8%,?,-4
C#CCN1C(=O)C(O)(CC(=O)/C=C/C=C/c2ccccc2)c2ccccc21 (stereo not given),28µM*,-6%,-16%,7%,26%,-3
O=C(Nc1ccc(-c2nc3ccccc3o2)c(O)c1)c1ccccc1,?,56%[57.1 µM],.,.,.,.
COCCn1c(N)c(C(=O)NCC2CCCO2)c2nc3ccccc3nc21 (stereo not given),-18%[57.1 µM],310%,3%,3%,-4%,-35*
O=C(O)CCC(=O)Nc1ccc(Br)cc1C(=O)c1ccccc1,10%,4%,-3%,5%,10%,8
CC(=O)N1CCN(Cc2nc(C(c3ccccc3)c3ccccc3)no2)CC1,34%,2%,19%,1%,5%,-1
CN(CCc1ccccn1)C(=S)NC(=O)c1ccco1,?,0%,14µM*,11%,?,0
COc1ccc(C(=O)OC/C(O)=C(\C#N)c2nc3ccccc3[nH]2)cc1S(=O)(=O)N1CCOCC1,-18%,-7%,13µM*,0%,-10%,1
